Laboratory results from PubChem BioAssay AID933 (National Center for Advancing Translational Sciences (NCATS), 2007).
Inconclusive results are not listed. Entries that show only a call come without a potency. Values without a mark were called inactive. Activity calls are given as the source filed them. The call rests on the fitted dose curve; in most records, active means well fitted activation curve with a large enough effect in the signal ratio, with a control signal flat; inconclusive means small, poorly fitted or top-dose-only effect, or a change in a side signal; inactive means flat fitted curve, though single readings scatter; the % refers to the signal ratio.

Molecular target: Thyrotropin receptor (Homo sapiens) (UniProt P16473)
Sequence (P16473 whole entry, looked up): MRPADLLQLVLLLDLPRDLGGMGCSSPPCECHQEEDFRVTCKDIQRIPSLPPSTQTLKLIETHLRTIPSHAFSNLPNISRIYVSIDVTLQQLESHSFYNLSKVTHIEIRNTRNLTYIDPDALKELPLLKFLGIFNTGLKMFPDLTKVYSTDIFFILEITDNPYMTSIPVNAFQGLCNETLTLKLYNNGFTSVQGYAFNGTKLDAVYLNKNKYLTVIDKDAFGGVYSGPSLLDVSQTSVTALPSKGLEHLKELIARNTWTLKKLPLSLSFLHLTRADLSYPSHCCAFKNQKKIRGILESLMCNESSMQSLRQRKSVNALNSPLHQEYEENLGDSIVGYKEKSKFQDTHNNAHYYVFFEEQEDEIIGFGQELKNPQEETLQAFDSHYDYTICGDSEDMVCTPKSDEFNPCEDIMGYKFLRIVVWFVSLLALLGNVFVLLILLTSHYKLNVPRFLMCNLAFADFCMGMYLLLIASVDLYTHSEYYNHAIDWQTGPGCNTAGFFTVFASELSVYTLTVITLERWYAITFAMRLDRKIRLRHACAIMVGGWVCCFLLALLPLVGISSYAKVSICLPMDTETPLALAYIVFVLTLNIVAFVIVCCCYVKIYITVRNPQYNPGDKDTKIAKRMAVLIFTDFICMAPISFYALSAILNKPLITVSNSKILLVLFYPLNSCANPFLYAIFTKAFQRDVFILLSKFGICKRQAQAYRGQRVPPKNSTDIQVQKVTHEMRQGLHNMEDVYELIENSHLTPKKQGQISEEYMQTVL
Test: Secondary Concentration-Response Assay for Agonists of the Thyroid Stimulating Hormone Receptor: HTRF Activity Detection
Details: HEK293-TSHR cells, cAMP HTRF ratio, 30 min; series mostly up to 91.7 µM
How it was run: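 cAMP accumulation was detected by antibody-based HTRF, excitation 330 nm, emissions 615 and 660 nm. Compounds acted for 30 min at room temperature on stably TSHR-transfected HEK 293 cells, with phosphodiesterase inhibitor RO 20-1724 (100 uM) in the medium.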
Potency means the concentration at half of the fitted maximal effect.

Structure (SMILES)	Potency	activation
COc1ccc(C2Nc3ccccc3C(=O)N2Cc2ccccc2)cc1COc1ccc(Cl)cc1Cl (centres undefined)	inactive	
COc1ccc(C2=Nn3c(nnc3-c3ccccc3OC)SC2)cc1OC	inactive	
COc1ccc(C2Nc3ccc(NC(C)=O)cc3C(=O)N2Cc2ccccc2)cc1COc1ccc(NC(C)=O)cc1 (centres undefined)	15.8 µM (active)	
COc1cc(C2Nc3ccccc3C(=O)N2Cc2ccccc2)ccc1OCc1ccc(NC(C)=O)cc1 (centres undefined)	inactive	
Cc1cc(C)n(S(=O)(=O)c2cc(C(=O)O)c(Cl)cc2Cl)n1		-0.754% [at 0.00035 µM]
COc1ccc(C2Nc3ccc(Cl)cc3C(=O)N2Cc2ccccc2)cc1COc1ccc(NC(C)=O)cc1 (centres undefined)	14.1 µM (active)	
COc1ccc(C2Nc3ccc(NC(=O)COC(C)=O)cc3C(=O)N2Cc2ccccc2)cc1COc1ccc(NC(C)=O)cc1 (centres undefined)	8.91 µM (active)	
CCc1ccccc1NC1=NCC(=O)N1Cc1ccc(OC)cc1		0.0927% [at 0.00035 µM]
O=C(CN(Cc1ccc(F)cc1)S(=O)(=O)c1ccccc1)N1CCCCC1		0.34% [at 0.00035 µM]
CCn1c(=O)c(C(=O)CN2CCCc3ccccc32)c(N)n(Cc2ccccc2)c1=O	inactive	
CCOC(=O)COc1c(OC)cc(Cl)cc1C1Nc2ccccc2C(=O)N1c1ccccc1 (centres undefined)	inactive	
COc1ccc(/C=N/n2cncn2)cc1COc1ccc(NC(C)=O)cc1	inactive	
COc1ccc(C2Nc3ccccc3C(=O)N2Cc2ccco2)cc1OC (centres undefined)	inactive	
COc1ccc(C2Nc3cccc(O)c3C(=O)N2Cc2ccccc2)cc1COc1ccc(NC(C)=O)cc1 (centres undefined)	7.94 µM (active)	
